From PubChem BioAssay (NCI)
The panel holds about 79,000 compounds, 15% with a hit somewhere; the sample as a whole holds those more often. Values without a mark were called inactive. Calls of active or inactive are those of the source. Cut-off read from the data, not from the text of the source: active = growth inhibition above about 70%; inactive = the rest.

Experiment: NCI Yeast Anticancer Drug Screen. Data for the sgs1 mgt1 strain (AID 161);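 note: 0% = growth of cultures given vehicle only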
Details: S. cerevisiae sgs1 mgt1 strain, stronger effect = higher value
Description: Growth inhibition of yeast strains with defined genetic alterations is measured as a screen for potential anti-cancer activity. Selected strains with alterations in DNA damage repair or cell cycle control were exposed to compounds and growth inhibition was measured relative to vehicle treated controls. The strain used in this assay is sgs1 mgt1

[1] = at 5.0 µM (retest, dose inferred, filed as 0.5)
[2] = at 50.0 µM (retest, dose inferred, filed as 5.0)

Row | Structure (SMILES) | growth inhibition [1] | growth inhibition [2] | growth inhibition (at 50.0 µM)
1 | O=C1NC(c2c(Cl)cccc2Cl)Nc2ccccc21 (stereo not given) | -3% | 87% (active) | –
2 | CC(=O)N1C(=O)/C(=C\C(=O)c2ccc([N+](=O)[O-])cc2)c2ccccc21 | 46% | 98% (active) | 88.8% (active)
3 | CN(CC(=O)O)c1ccc(/C=C/c2ccnc3ccccc23)cc1 | 5% | 80% (active) | 59.2%
4 | CC(=O)Oc1ccc(C(=O)c2ccccc2)c(O)c1 | -18% | 88% (active) | 74.5% (active)
5 | CCC(=O)Oc1ccc(/C=N/NC(N)=S)nc1 | 0% | 32% | 39%
6 | O=C1C=CC(=O)N1c1ccc2c(c1)OCO2 | 8% | 98% (active) | 99.2% (active)
7 | C=Cc1cnc([N+](=O)[O-])n1C | 61% | 95% (active) | 83.1% (active)
8 | CC(=O)CC(=O)/C=C/c1cccs1 | -16% | 44% | 51.2%
9 | O=C1C(Cl)=C(Cl)C(Cl)(Cl)C(Cl)C1(Cl)Cl (stereo not given) | 30% | 99% (active) | 99.6% (active)
10 | CCCCCCCCCCCCCC(=O)OC(C)CCC1CCCO1 (stereo not given) | 3% | 25% | 13.2%
11 | NC(N)=N/N=C/c1cc(Cl)cc(Cl)c1O | 4% | 98% (active) | –
12 | Oc1ccc(Br)cc1C=NC1CCCCC1 | -2% | 99% (active) | 85.3% (active)
13 | CCOC(=O)CNC(=O)c1[nH]cnc1/N=N/N(C)C | -12% | -7% | 89.5% (active)
14 | COc1ccc2c(c1)[nH]c1c(/C=C/c3ccccc3)nccc12 | -28% | 80% (active) | 92.5% (active)
